Test results taken from ChEMBL document CHEMBL3988442, “University of Dundee, Small-Polar-MMV Screening Library” (2021).
For part of these data: Potency and affinity values are given separately.

How the values were obtained:
Parameters in all cases: scale not given: direction of the effect not stated beside the values
[1] = biological target: Protein translocase subunit SecA (Escherichia coli (strain K12)) (UniProt P10408); test: Assay to Identify E. coli SecA ATPase Inhibitors; assay type: functional; conditions: 30 µM
[2] = biological target: T1, Ubiquitin-activating enzyme e1, putative (Leishmania donovani (strain BPK282A1)) (UniProt E9BSI1); test: Leishmania donovani Ubiquitin Activating Enzyme (LdE1); assay type: functional; conditions: 30 µM
T1 sequence (whole entry): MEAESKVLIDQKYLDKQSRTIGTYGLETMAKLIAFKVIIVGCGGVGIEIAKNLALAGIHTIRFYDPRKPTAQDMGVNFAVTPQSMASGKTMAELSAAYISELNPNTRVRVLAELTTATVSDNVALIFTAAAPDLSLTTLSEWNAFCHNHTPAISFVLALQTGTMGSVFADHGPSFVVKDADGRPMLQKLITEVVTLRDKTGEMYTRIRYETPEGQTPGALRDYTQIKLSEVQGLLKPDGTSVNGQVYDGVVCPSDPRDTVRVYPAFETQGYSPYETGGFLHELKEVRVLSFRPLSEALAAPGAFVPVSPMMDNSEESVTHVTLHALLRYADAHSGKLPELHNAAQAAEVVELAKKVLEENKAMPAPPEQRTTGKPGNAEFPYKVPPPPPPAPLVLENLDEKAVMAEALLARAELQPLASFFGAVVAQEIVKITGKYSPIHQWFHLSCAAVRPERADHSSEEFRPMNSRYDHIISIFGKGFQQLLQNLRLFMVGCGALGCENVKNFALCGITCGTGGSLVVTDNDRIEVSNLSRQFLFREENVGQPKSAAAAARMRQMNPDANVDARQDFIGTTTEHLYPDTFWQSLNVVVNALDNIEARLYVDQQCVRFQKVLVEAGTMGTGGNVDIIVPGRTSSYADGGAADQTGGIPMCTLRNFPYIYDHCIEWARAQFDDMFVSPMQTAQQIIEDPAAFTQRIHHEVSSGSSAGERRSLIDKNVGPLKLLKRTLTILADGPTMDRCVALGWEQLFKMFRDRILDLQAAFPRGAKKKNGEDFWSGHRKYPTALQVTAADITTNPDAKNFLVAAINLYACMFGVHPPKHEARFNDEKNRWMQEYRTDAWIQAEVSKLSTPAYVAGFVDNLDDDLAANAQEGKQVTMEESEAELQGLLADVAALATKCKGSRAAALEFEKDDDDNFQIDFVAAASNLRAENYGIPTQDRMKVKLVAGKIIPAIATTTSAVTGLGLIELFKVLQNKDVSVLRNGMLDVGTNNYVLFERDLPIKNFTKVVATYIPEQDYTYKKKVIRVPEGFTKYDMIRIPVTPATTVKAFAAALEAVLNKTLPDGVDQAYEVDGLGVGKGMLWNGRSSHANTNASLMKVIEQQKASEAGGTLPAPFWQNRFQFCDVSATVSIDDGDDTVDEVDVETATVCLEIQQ

[3] = biological target: Sialic acid-binding Ig-like lectin 9 (Homo sapiens) (UniProt Q9Y336); test: Hs-Siglec9 ALPHAscreen SOP 20170721; conditions: 10 µM
Trypanosoma cruzi = test: Trypanosoma cruzi phosphomannomutase and mannose-1-phosphate guanylyltransferase assay; assay type: functional; conditions: 10 µM
[4] = biological target: T2, Arginase-2, mitochondrial (Homo sapiens) (UniProt P78540); test: in vitro enzyme assay to detect the production of urea directly proportional to the activity of Arginase II; assay type: functional; conditions: 33.3 µM; further: in the data most compounds retested in dose-response had high values
T2 sequence (whole entry): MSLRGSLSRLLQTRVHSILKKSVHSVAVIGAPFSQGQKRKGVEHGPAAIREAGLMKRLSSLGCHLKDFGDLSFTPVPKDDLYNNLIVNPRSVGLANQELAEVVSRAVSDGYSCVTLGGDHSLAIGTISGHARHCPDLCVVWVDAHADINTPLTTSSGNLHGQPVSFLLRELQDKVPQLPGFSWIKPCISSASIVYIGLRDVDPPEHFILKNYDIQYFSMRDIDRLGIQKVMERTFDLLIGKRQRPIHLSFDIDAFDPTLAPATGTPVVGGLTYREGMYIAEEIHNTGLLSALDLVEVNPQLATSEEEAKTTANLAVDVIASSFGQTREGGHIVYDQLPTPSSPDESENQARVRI

[5] = biological target: T3, Proteasome subunit beta (Trypanosoma cruzi) (UniProt O96673); test: Trypanosoma cruzi proteasome chymotrypsin-like activity (TcProtChymo) assay.; further: in the data most compounds retested in dose-response had high values; assay type: functional; conditions: 9.37 µM
T3 sequence (whole entry): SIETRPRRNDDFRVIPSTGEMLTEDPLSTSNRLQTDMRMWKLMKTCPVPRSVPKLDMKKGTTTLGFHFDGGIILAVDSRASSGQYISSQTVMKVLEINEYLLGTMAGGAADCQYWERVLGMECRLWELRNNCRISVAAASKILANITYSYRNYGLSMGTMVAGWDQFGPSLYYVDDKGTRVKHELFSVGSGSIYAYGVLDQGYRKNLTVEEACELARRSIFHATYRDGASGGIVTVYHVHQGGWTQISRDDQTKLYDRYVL

Homo sapiens = organism: Homo sapiens; test: To identify inhibition of the IFN signalling (Jak-Stat) pathway via expression of an eGFP reporter gene under the control of an IFN-stimulated response element (ISRE) containing MxA promoter.; assay type: functional; conditions: 30 µM
[6] = biological target: T4, Tyrosyl-tRNA synthetase, putative (Trypanosoma cruzi (strain CL Brener)) (UniProt Q4DSP6); test: Trypanosoma cruzi tyrosyl tRNA synthetase (TcYRS) _High Tyrosine SOP; assay type: functional; conditions: 30 µM; further: in the data most compounds retested in dose-response had high values
T4 sequence (whole entry): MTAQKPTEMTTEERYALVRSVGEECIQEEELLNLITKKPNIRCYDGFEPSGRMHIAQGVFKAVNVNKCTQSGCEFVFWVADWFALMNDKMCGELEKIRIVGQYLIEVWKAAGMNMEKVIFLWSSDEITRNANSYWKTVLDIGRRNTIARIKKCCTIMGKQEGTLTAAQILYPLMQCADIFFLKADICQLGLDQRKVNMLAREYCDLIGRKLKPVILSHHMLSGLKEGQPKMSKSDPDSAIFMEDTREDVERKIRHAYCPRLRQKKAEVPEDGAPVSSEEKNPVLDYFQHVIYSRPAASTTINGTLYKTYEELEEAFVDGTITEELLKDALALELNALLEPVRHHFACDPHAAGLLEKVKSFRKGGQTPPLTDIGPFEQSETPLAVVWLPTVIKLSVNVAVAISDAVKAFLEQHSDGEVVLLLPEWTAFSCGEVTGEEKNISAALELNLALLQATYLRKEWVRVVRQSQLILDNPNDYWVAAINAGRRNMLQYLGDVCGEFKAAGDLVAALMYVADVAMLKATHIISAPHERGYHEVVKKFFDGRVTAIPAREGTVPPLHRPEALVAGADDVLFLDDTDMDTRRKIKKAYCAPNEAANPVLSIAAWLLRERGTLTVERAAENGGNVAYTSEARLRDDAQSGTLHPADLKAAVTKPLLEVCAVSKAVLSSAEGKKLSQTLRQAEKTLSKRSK

[7] = biological target: T4, Tyrosyl-tRNA synthetase, putative (Trypanosoma cruzi (strain CL Brener)); test: Trypanosoma cruzi tyrosyl tRNA synthetase (TcYRS) SOP; assay type: functional; conditions: 30 µM
[8] = biological target: Chromo domain-containing protein 1 (Saccharomyces cerevisiae (strain ATCC 204508 / S288c) (Baker's yeast)) (UniProt P32657); test: ScCHD-1 Enzyme Inhibition Assay; assay type: functional; conditions: 30 µM; further: in the data most compounds retested in dose-response had high values
Chain of Chromo domain-containing protein 1 (Saccharomyces cerevisiae (strain ATCC 204508 / S288c) (Baker's yeast)) (P32657 whole entry, the tested form may be a part): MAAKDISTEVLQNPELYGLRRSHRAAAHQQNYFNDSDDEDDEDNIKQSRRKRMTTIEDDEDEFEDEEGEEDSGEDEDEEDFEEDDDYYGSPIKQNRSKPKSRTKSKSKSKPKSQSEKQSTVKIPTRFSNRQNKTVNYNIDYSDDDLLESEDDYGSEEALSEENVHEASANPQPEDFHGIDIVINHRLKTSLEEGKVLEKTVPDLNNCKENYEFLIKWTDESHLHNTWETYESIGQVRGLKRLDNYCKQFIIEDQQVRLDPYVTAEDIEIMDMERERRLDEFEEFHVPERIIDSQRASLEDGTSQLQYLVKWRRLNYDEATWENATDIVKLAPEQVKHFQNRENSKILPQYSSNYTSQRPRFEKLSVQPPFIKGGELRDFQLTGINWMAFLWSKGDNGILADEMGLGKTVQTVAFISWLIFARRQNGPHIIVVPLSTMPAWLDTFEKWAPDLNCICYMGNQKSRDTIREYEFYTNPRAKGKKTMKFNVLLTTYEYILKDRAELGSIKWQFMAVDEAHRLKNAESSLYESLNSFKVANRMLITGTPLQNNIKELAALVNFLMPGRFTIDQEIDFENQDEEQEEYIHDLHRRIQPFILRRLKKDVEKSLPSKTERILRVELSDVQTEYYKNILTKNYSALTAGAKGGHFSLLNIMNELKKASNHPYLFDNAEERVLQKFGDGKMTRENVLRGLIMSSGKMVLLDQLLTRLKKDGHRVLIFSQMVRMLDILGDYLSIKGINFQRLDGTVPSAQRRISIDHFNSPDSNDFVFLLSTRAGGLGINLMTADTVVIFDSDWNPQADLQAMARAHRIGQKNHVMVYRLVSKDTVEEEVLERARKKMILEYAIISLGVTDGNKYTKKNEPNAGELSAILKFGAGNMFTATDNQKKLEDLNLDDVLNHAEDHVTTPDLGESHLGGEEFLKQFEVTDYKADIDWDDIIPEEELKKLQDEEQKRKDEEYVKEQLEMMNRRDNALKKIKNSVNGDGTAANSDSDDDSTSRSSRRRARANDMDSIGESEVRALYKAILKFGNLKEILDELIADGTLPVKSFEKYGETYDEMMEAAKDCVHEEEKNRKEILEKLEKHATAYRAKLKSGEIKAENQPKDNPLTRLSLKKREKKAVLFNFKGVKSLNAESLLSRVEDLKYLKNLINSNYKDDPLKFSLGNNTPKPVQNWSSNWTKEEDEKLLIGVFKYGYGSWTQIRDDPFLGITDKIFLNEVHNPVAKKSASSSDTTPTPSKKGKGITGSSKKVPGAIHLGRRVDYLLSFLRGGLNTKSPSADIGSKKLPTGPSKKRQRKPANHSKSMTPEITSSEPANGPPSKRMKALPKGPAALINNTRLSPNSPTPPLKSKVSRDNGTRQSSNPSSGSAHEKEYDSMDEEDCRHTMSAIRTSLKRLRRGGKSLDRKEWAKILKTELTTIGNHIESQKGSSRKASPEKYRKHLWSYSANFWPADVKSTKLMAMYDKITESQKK

Chain of Protein translocase subunit SecA (Escherichia coli (strain K12)) (P10408 whole entry): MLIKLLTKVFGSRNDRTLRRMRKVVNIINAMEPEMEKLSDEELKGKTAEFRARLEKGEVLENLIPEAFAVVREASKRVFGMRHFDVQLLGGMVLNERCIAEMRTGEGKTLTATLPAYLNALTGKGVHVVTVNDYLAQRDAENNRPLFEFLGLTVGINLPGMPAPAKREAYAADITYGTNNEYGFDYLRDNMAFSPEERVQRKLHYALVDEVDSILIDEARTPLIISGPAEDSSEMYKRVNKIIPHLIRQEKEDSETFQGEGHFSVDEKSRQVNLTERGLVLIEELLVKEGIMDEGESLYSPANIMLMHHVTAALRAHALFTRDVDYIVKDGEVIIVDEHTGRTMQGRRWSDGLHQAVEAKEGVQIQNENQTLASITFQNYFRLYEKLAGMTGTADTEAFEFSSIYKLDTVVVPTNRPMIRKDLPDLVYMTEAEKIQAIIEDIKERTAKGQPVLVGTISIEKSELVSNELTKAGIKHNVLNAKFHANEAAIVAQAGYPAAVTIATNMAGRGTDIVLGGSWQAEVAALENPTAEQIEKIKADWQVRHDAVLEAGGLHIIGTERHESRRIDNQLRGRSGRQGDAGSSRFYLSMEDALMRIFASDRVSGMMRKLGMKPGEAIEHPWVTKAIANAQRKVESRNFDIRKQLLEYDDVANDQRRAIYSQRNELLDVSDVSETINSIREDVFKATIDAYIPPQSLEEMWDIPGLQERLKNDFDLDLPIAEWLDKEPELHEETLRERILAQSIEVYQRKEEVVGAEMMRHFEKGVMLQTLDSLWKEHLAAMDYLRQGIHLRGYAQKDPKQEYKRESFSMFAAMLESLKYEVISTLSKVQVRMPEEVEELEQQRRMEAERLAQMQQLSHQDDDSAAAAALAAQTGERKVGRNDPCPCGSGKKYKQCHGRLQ
Chain of Sialic acid-binding Ig-like lectin 9 (Homo sapiens) (Q9Y336 whole entry): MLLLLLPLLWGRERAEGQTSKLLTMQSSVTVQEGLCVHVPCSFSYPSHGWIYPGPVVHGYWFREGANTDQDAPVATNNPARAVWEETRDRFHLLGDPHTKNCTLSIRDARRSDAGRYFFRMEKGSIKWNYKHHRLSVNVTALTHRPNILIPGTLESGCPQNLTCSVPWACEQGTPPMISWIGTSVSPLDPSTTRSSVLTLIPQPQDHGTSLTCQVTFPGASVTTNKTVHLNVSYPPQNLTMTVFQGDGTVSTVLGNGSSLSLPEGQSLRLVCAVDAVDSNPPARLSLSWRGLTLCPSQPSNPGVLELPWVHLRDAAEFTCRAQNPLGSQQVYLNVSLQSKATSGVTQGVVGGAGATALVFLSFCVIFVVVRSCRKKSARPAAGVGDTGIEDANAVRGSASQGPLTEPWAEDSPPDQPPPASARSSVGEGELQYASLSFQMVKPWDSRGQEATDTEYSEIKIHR

Row | SMILES | Percent Effect [1] | Percent Effect [2] | Percent Effect [3] | Percent Effect (Trypanosoma cruzi) | Percent Effect [4] | Percent Effect [5] | Percent Effect (Homo sapiens) | Percent Effect [6] | Percent Effect [7] | Percent Effect [8]
1 | COc1cccc2c1OCC(C(=O)N1CCC(N3CCOC3=O)CC1)C2 (stereo not given) | -6.75% | 13.5% | 15.6% | 4.95% | 10.8% | 9.59% | 8.78% | 9.04% | 12.2% | -5.88%
2 | Cc1ncc(-c2ccnc(N3CCCCC3)n2)c(=O)[nH]1 | -0.483% | 8% | 1.07% | -8.84% | -0.887% | 9.07% | 21.2% | 0.526% | 5.13% | -11.6%
3 | Cc1nc(C(=O)N2CCC(Cc3cnc4[nH]ccc4c3)C2)co1 (stereo not given) | -3.17% | 6.67% | -5.86% | -1.97% | -4.87% | 10.5% | 26.2% | -2.12% | -2.5% | -18.2%
4 | O=C(NCC1CC1)C1=NOC2(CCN(S(=O)(=O)c3cccs3)C2)C1 (stereo not given) | -2.62% | -3.9% | 6.57% | -1.85% | -3.64% | 3.79% | -1.32% | -0.526% | -2.56% | 0.639%
5 | COc1ccc(CN2C[C@@H]3COC[C@]3(CN(C)C)C2)cc1 | -12.1% | -1.3% | -2.55% | 1.07% | -1.22% | 8.56% | -15% | 4.74% | 7.69% | -0.368%
6 | Cc1ccc(Cl)cc1N1CCC(CNC(=O)CC(F)(F)F)C1 (stereo not given) | -3.87% | -2.56% | -7.65% | -2.54% | 1.23% | 7.25% | 38.9% | -0.478% | -3.61% | 0.808%
7 | CC(C)N1CCO[C@H]2CN(C(=O)c3ccoc3)C[C@H]21 | -6.85% | 3.9% | -7.81% | -1.66% | 2.43% | 4.85% | 0.754% | 5.79% | 10.3% | 3.83%
8 | O=C(Cc1n[nH]c2ccccc12)N1CCC(Nc2cccnn2)CC1 | -6.35% | 10.4% | 4.16% | 3.36% | -7.58% | 13.2% | -4.05% | 5.88% | 11.8% | -9.11%
9 | CCS(=O)(=O)N1CCC2(CC1)CN(Cc1ccccn1)C(=O)CO2 | 2.67% | 1.3% | 1.21% | -0.487% | 1.62% | 3.44% | -2.87% | -1.58% | 0% | 2.48%
10 | Cc1cccnc1CNCC1(O)CCCN(Cc2ccc(F)cc2)C1=O (stereo not given) | -5.67% | 8.11% | 19.1% | 9.41% | 29.7% | -0.514% | 5.17% | 15.4% | 29.3% | -3.8%
11 | Cc1ccoc1-c1nnc(CN2CCn3c(nnc3C3CC3)C2)o1 | -3.51% | 0% | -0.995% | 0.201% | 0.444% | -4.16% | 7.27% | -1.58% | -10.3% | -2.12%
12 | OC(COc1ccc(F)cc1)CN1CCC(Cn2cccn2)CC1 (stereo not given) | 0.447% | 18.2% | 8.44% | 0.933% | -5.12% | 6.14% | -5.99% | 10.8% | 23.5% | -4.98%
13 | CCc1ncnc2c1CCN(Cc1ccc(OC)cc1)CC2 | -4.58% | -6.49% | -0.0854% | 2.82% | -2.02% | -3.79% | -6.35% | 1.58% | -12.8% | 0.0386%
14 | CCOc1ncccc1C(=O)N1CCCC(c2nccn2CCOC)C1 (stereo not given) | -8.34% | 5.41% | 1.4% | -1.26% | -3.85% | 12.2% | 9.33% | 3.72% | 12.2% | 2.21%
15 | Cc1cnn(CC2CCCN2C(=O)c2cc(Cl)ccc2F)c1 (stereo not given) | -1.32% | 2.6% | -6.93% | -0.933% | 5.12% | 4.91% | 10.8% | -1.96% | -2.35% | 2.99%
16 | Cc1nc(C)n(CC2CCCN2Cc2nc3ccccc3n2C)n1 (stereo not given) | -5.84% | 10.7% | 7.93% | 1.81% | 3.55% | 17.6% | 8.44% | 1.58% | 12.8% | -12.7%
17 | CC(C)CN1CCC2(CCN(Cc3ccoc3)CC2)C1=O | -1.85% | 27.3% | 3.42% | 3.94% | -4.57% | 19.7% | -0.618% | 10.6% | 12.5% | -9.31%
18 | O=C(CN1CCCS1(=O)=O)NCCOc1ccc2c(c1)CCC2 | -6.62% | 2.56% | 4.23% | 3.66% | 5.74% | -10.2% | 6.45% | 1.44% | 6.02% | -2.78%
19 | COc1cccc(COCC(=O)N2CCCC(n3ccnc3C)C2)c1 (stereo not given) | -2.06% | -5.13% | -2.52% | 4.6% | 4.92% | -4.35% | 19.1% | -3.35% | 1.21% | 2.95%
20 | O=C(C1CC1)N1CC[C@H](O)[C@@H]1Cc1ccccc1 | -7.5% | 3.9% | -3.5% | -0.75% | 1.37% | 1.8% | -8.68% | 2.9% | 2.5% | -12.8%
21 | CN(CC1CCCCC1)C(=O)c1ccc(-n2ncc(C#N)c2N)cc1 | -0.675% | 2.6% | -3.53% | -9.33% | -9.22% | 7.37% | 48.7% | 4.9% | 16.5% | -3.77%
22 | Cc1nc(CN2CCO[C@@H]3CN(C(=O)NC(C)C)CC[C@@H]3C2)cs1 | -3.94% | 1.3% | 0.95% | -3.8% | -0.405% | 1.85% | -21.3% | 3.68% | 7.69% | -1.55%
23 | CCOCC1CC2(CCN(Cc3ccccn3)CC2)CO1 (stereo not given) | -9.03% | 1.3% | 1.88% | 0.292% | -2.83% | 11.7% | -4.94% | 2.63% | 5.13% | 16.1%
24 | COCCN1CCN(Cc2cccc(OCC(N)=O)c2)CC1C (stereo not given) | -6.03% | 0% | -0.422% | -3.81% | -0.887% | -0.255% | 7.49% | 2.63% | 0% | -4.22%
